Active and inactive are the calls of the source. Rule for the calls: active = hit-call score of the fitted dose curve at least 0.9, where 1 is the maximum; inactive = score below 0.9.
experiment: BSK_4H_Eotaxin3: BioMAP Diversity Plus: 4H Assay for Eotaxin 3 Biomarker Activity (AID 2283000); settings: primary human endothelial cells (HUVEC); actives raise or lower the signal
Procedure: BSK_4H is a cell-based, multiplexed-readout assay that uses umbilical vein endothelium, a human vascular primary cell, with measurements taken at 24 hours after chemical dosing in a 96-well plate.BSK_4H_Eotaxin3 is an assay component measured in the BSK_4H assay. It measures Eotaxin-3 antibody related to regulation of gene expression using ELISA technology.Data from the assay component BSK_4H_Eotaxin3 was analyzed into 1 assay endpoint. This assay endpoint, BSK_4H_Eotaxin3, was analyzed with bidirectional fitting relative to DMSO as the negative control and baseline of activity. Using a type of binding reporter, gain or loss-of-signal activity can be used to understand changes in the signaling as they relate to the gene CCL26. Furthermore, this assay endpoint can be referred to as a primary readout, because this assay has produced multiple assay endpoints where this one serves a signaling function. To generalize the intended target to other relatable targets, this assay endpoint is annotated to the cytokine intended target family, where the subfamily is chemotactic factor.
The levels of cell surface (or secreted, indicated by the prefix "s") biomarker endpoints were measured by ELISA. Overt cytotoxicity to cells in confluent adherent cultures (all systems other than the BT system) was assessed by measuring total protein levels using sulforhodamine B (SRB) staining in parallel cultures at the time of biomarker measurements, indicated as SRB endpoints. For proliferation assays for adherent cell types, individual cell types are cultured at sub-confluence and relative cell numbers quantified by SRB staining at time points optimized for each system (48 h: 3C and CASM3C systems; 72 h: BT and HDF3CGF systems; 96 h: SAg system). SRB was performed by staining cells with 0.1% SRB after fixation with 10% TCA and reading wells at 560 nm.Viability and proliferation of PBMC (T cells) was quantified by Alamar Blue reduction for the SAg and BT systems. For PBMC viability (referred to as PBMC Cytotoxicity within the assay endpoint names), cells were plated (75,000/well in a 96-well plate) and then chemical samples added for 1 h before addition of activators, SEB and TSST-1 (20 ng/mL final concentration each). Cells were incubated for 90 h. Then, Alamar Blue (20 uL/well) (Invitrogen, Cat DAL1100) was added for 6 h, and the plates were read with a fluorescence microplate reader at 546/580 nm (excitation/emission). For PBMC proliferation, cells were plated and activated as above but incubated for only 16 h prior to addition of Alamar Blue. Plates were read after 6 h.

Row | SMILES | outcome | AC50
1 | Clc1nc(Cl)nc(Nc2ccccc2Cl)n1 | inactive | –
2 | Cc1ccc(N=CN(C)C=Nc2ccc(C)cc2C)c(C)c1 | – | 38.6 µM (active)
3 | Nc1c(Cl)c(Cl)nc(C(=O)O)c1Cl | inactive | –
4 | CC1(C)C(C(=O)OC(C#N)c2cccc(Oc3ccccc3)c2)C1(C)C (stereo not given) | inactive | –
5 | COc1cc(Cl)c(OC)cc1Cl | inactive | –
6 | CNC(=O)N(C)c1nnc(C(C)(C)C)s1 | inactive | –
7 | Nc1cnn(-c2ccccc2)c(=O)c1Cl | inactive | –
8 | CCN(CC)c1nc(C)cc(OP(=S)(OC)OC)n1 | inactive | –
9 | C=C(C)CN(CC)c1c([N+](=O)[O-])cc(C(F)(F)F)cc1[N+](=O)[O-] | inactive | –
10 | CCNP(=S)(OC)O/C(C)=C/C(=O)OC(C)C (stereo not given) | inactive | –
11 | COP(=O)(OC)O/C(C)=C/C(=O)N(C)C | inactive | –
12 | CCCCC(C#N)(Cn1cncn1)c1ccc(Cl)cc1 (stereo not given) | inactive | –
13 | COP(=S)(OC)Oc1ccc([N+](=O)[O-])c(C)c1 | inactive | –
14 | CNC(=O)Oc1cccc2ccccc12 | – | 20 µM (active)
15 | CCOc1nc(C(Cl)(Cl)Cl)ns1 | inactive | –
16 | CC(C)Oc1cccc(NC(=O)c2ccccc2C(F)(F)F)c1 | inactive | –
17 | CC(C)=CC1C(C(=O)OCc2coc(Cc3ccccc3)c2)C1(C)C (stereo not given) | – | 8.05 µM (active)
18 | Clc1cccc(C(Cl)(Cl)Cl)n1 | inactive | –
19 | CCOc1cc(C(C)(C)C)ccc1C1COC(c2c(F)cccc2F)=N1 (stereo not given) | – | 29 µM (active)
20 | C=CCOC(=O)C(C)(C)OC(=O)c1cc(-n2c(=O)cc(C(F)(F)F)n(C)c2=O)ccc1Cl | inactive | –

Row | SMILES | outcome | AC50
21 | O=C(Nc1ccccc1-c1ccc(Cl)cc1)c1cccnc1Cl | inactive | –
22 | CC(C)(C)C(=O)C(Oc1ccc(Cl)cc1)n1cncn1 (stereo not given) | inactive | –
23 | CSC(=O)c1c(C(F)F)nc(C(F)(F)F)c(C(=O)SC)c1CC(C)C | inactive | –
24 | CCOP(=S)(OCC)Oc1nc(Cl)n(C(C)C)n1 | inactive | –
25 | COC(=O)NS(=O)(=O)c1ccc(N)cc1 | inactive | –
26 | COCc1cnc(C2=NC(C)(C(C)C)C(=O)N2)c(C(=O)O)c1 (stereo not given) | inactive | –
27 | CCCN(CC)CC1COC2(CCC(C(C)(C)C)CC2)O1 (stereo not given) | inactive | –
28 | OC(c1ccc(Cl)cc1)(c1ccc(Cl)cc1)C(Cl)(Cl)Cl | – | 29.8 µM (active)
29 | CC(C)C1(C)N=C(c2ncccc2C(=O)O)NC1=O (stereo not given) | inactive | –
30 | CS(=O)(=O)c1ccc(C(=O)C2C(=O)CCCC2=O)c([N+](=O)[O-])c1 | inactive | –
31 | O=C1C2CC=CCC2C(=O)N1SC(Cl)(Cl)Cl (stereo not given) | inactive | –
32 | CCCCC(O)(Cn1cncn1)c1ccc(Cl)cc1Cl (stereo not given) | inactive | –
33 | CCOP(=O)(OCC)Oc1nc(Cl)c(Cl)cc1Cl | – | 30.5 µM (active)
34 | Cn1c(-c2ccccc2)cc(-c2ccccc2)[n+]1C | inactive | –
35 | CN/C(=N\[N+](=O)[O-])NCc1cnc(Cl)s1 | inactive | –
36 | CC(C)NC(=O)N1CC(=O)N(c2cc(Cl)cc(Cl)c2)C1=O | inactive | –
37 | COCC(C)N(C(=O)CCl)c1c(C)csc1C (stereo not given) | inactive | –
38 | CCC(C)n1c(=O)[nH]c(C)c(Br)c1=O (stereo not given) | inactive | –
39 | COc1ccc(-c2ccccc2)cc1NNC(=O)OC(C)C | inactive | –
40 | CCOc1nc(F)cc2nc(S(=O)(=O)Nc3c(Cl)cccc3Cl)nn12 | inactive | –

Reference: PubChem BioAssay (EPA / NIEHS)
